Source: the supplement of paper PMC10849652
Targets with a hit are over-represented here; the source holds about 8,800 in all. About 0.5% of all pairs of compound and target were hits.

Each target was assayed with Cc1cn(-c2cc(NC(=O)c3ccc(C)c(Nc4nccc(-c5cccnc5)n4)c3)cc(C(F)(F)F)c2)cn1 [nilotinib] (assay: log2 fold change, soluble protein after heating vs DMSO (PISA); higher = thermal stabilisation; K562 lysate, 10 uM; active = over 0.2 and 3.5 SD of the protein, either way, in both replicates (recomputed)).
In short: (§1)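 Pellets of K562 cells were dounce-homogenised in PBS pH 7.4 with 1 mM MgCl2, and the crude extract was held at 1 mg/mL protein for a 30 min treatment with 10 μM compound. Aliquots were heated for 3 min over 48°C-58°C and pooled before NP-40 was added to 0.5% at 4°C. The supernatant from 21,000xg for 90 min was quantified by TMTpro 16plex LC-MS/MS with channel sums equalised. Values are reported from duplicates as log-two fold change in thermal stability relative to solvent controls.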

UniProt Q99797, sequence (Q99797 whole entry, looked up): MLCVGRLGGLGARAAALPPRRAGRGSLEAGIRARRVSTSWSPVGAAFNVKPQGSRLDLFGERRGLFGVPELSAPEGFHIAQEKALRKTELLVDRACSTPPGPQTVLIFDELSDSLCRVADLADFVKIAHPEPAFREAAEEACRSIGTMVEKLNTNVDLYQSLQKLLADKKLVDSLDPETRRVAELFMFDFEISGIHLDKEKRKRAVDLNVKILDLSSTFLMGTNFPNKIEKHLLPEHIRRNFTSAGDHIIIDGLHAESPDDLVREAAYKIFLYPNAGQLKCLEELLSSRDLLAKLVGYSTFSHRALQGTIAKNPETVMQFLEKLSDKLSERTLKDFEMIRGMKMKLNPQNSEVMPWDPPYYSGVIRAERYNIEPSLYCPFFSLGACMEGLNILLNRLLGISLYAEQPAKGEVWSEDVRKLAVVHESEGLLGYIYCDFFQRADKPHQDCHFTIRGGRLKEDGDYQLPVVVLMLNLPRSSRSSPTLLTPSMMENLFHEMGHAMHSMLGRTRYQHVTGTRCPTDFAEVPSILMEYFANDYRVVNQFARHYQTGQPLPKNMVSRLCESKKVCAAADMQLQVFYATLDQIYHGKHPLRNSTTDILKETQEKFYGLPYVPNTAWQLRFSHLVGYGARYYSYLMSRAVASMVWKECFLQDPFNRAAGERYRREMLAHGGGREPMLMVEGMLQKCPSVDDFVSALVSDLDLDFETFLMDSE
UniProt Q15013, sequence (Q15013 whole entry, looked up): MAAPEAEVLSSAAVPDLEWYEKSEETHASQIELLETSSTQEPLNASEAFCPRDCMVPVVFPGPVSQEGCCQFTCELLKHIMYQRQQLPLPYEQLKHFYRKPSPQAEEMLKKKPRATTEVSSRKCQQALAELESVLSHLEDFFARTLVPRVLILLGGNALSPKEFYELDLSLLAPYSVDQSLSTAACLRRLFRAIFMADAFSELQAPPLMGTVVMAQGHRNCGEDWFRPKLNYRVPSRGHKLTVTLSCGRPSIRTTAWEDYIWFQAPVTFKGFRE
UniProt Q92615, sequence (Q92615 whole entry, looked up): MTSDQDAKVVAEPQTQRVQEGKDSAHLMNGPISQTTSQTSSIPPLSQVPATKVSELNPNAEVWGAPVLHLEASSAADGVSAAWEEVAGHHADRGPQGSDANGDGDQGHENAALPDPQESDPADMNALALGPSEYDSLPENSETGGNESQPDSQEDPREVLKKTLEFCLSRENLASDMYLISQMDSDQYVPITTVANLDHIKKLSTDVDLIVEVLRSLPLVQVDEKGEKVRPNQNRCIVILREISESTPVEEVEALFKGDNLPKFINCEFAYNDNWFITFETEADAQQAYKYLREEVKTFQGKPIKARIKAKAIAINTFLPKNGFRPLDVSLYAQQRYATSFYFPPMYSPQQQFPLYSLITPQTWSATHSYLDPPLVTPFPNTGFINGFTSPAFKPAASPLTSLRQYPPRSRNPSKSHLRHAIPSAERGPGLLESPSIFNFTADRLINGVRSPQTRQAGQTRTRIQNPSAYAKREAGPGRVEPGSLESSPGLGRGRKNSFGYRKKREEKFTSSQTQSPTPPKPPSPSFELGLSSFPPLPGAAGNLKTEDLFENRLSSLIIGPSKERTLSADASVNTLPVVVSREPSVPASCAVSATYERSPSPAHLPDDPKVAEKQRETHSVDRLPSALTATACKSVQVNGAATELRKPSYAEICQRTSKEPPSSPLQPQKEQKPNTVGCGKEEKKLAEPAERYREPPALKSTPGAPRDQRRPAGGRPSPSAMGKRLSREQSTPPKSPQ
UniProt Q96G25, sequence (Q96G25 whole entry, looked up): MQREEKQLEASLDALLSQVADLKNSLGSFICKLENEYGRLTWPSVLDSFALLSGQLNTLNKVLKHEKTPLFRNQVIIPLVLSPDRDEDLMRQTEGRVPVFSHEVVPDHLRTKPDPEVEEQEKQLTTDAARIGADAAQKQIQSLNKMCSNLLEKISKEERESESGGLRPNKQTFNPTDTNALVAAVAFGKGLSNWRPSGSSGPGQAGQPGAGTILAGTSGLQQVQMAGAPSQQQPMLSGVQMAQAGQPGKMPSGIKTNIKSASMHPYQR
UniProt O14733, sequence (O14733 whole entry, looked up): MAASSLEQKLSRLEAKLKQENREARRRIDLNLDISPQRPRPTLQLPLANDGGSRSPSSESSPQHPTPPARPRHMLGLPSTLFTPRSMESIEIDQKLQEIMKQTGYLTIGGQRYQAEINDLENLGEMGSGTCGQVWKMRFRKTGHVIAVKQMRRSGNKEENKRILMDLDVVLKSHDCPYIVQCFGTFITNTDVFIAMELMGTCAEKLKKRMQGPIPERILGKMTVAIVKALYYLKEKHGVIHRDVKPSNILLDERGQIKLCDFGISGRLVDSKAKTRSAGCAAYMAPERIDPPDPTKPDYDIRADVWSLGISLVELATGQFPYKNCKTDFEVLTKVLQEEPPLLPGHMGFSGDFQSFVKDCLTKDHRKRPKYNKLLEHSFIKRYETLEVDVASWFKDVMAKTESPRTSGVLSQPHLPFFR
UniProt P49917, sequence (P49917 whole entry, looked up): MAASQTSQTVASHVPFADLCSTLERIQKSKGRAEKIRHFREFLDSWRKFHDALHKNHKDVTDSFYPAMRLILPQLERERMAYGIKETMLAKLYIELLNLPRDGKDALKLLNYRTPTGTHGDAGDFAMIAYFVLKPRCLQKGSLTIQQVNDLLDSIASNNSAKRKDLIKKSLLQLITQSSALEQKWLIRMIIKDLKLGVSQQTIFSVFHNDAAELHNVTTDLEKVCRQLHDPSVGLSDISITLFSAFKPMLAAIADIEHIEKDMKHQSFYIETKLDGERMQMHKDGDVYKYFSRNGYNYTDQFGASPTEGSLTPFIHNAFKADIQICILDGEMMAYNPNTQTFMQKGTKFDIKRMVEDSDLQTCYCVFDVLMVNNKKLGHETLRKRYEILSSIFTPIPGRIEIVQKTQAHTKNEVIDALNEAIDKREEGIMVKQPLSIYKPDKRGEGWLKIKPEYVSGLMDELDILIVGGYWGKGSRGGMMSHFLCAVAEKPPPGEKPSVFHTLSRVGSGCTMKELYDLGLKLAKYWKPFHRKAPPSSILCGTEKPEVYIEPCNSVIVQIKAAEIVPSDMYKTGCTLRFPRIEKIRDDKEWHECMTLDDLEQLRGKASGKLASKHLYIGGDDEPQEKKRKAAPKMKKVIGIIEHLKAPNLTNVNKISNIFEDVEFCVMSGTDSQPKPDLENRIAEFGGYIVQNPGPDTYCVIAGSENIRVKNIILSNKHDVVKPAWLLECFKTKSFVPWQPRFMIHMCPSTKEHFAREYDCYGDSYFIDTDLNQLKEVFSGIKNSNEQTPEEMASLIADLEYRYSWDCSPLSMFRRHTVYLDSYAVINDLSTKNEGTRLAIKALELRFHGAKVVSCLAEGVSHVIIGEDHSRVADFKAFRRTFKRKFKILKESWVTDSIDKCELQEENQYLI
UniProt Q9BTT4, sequence (Q9BTT4 whole entry, looked up): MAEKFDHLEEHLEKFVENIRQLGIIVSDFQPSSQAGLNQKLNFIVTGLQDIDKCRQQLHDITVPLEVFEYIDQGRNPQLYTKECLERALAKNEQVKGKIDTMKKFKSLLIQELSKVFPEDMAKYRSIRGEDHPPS
UniProt P11279, sequence (P11279 whole entry, looked up): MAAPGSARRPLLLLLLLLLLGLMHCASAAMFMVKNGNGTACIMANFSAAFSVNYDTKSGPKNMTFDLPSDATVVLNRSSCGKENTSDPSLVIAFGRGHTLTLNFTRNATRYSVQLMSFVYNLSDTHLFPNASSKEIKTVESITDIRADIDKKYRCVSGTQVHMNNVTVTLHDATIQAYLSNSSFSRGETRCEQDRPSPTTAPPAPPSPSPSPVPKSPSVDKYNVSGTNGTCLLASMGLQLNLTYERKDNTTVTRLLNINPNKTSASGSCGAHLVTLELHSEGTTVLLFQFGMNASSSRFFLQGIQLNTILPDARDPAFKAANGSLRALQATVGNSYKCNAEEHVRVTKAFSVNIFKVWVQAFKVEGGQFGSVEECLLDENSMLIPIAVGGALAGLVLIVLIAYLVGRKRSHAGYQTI
UniProt Q8N5J2, sequence (Q8N5J2 whole entry, looked up): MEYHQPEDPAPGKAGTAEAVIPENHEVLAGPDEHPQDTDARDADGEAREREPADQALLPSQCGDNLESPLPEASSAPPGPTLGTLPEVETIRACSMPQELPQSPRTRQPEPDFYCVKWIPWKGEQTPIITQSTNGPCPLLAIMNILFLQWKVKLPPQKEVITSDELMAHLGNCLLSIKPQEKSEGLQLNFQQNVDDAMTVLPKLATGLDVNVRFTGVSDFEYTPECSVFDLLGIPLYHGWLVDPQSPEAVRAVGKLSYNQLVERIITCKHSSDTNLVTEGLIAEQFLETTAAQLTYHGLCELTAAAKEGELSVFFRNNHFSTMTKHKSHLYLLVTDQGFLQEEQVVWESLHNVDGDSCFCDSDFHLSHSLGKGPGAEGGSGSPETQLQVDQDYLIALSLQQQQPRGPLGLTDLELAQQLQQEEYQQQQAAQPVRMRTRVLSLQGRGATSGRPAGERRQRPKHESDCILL
UniProt Q9H0B6, sequence (Q9H0B6 whole entry, looked up): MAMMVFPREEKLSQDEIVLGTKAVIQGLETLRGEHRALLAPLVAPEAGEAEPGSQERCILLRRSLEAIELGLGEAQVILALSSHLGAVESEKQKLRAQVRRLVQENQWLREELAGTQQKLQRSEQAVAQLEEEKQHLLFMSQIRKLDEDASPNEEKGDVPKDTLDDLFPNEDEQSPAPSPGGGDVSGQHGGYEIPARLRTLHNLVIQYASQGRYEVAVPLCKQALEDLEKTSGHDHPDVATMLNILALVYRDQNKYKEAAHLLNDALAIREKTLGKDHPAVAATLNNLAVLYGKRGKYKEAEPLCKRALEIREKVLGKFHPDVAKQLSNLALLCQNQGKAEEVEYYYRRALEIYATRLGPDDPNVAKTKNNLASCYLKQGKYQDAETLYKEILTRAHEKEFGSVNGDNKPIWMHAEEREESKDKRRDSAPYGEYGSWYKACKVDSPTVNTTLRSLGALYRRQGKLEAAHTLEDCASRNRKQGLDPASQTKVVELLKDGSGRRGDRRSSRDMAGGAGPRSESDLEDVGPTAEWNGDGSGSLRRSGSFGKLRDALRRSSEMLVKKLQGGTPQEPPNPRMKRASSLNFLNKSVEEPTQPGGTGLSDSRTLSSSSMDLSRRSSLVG

log2 fold change, inactive:
MITD1 (UniProt Q8WV92) -0.022
LYRM4 (UniProt Q9HD34) 0.009
LSG1 (UniProt Q9H089) 0.003
MED8 isoform 2 (UniProt Q96G25) 0.084
LARP4B (UniProt Q92615) -0.05
MPDZ (UniProt O75970) -0.097
LGALS3BP (UniProt Q08380) -0.056
MCMBP (UniProt Q9BTE3) -0.01
MIPEP (UniProt Q99797) 0.002
MED17 (UniProt Q9NVC6) -0.011
MLH1 (UniProt P40692) 0
LIG4 (UniProt P49917) 0.02
MPZL1 (UniProt O95297) -0.03
MAPK9 (UniProt P45984) -0.015
MAP2K7 isoform 4 (UniProt O14733) 0.017
MFF isoform 2 (UniProt Q9GZY8) -0.025
LYAR (UniProt Q9NX58) 0.01
MECR (UniProt Q9BV79) -0.085
MAPKAPK3 (UniProt Q16644) -0.024
MAP3K4 (UniProt Q9Y6R4) 0.003
MAST4 (UniProt O15021) -0.078
MINDY1 isoform 3 (UniProt Q8N5J2) -0.03
LYSMD3 (UniProt Q7Z3D4) -0.096
LARS2 (UniProt Q15031) -0.002
MCCC1 (UniProt Q96RQ3) -0.025
MIF (UniProt P14174) 0.036
LAMP1 (UniProt P11279) 0.021
MED12 isoform 2 (UniProt Q93074) -0.017
MAP4 (UniProt E7EVA0) 0.073
MED10 (UniProt Q9BTT4) 0.042
KLC2 (UniProt Q9H0B6) 0.016
LRWD1 (UniProt Q9UFC0) 0.026
MBD2 (UniProt Q9UBB5) 0.012
LARS (UniProt Q9P2J5) 0.012
MON2 isoform 5 (UniProt Q7Z3U7) -0.006
MAD2L1BP isoform 3 (UniProt Q15013) -0.028
MLLT11 (UniProt Q13015) 0.068
LIG3 (UniProt P49916) 0.012
LIMS1 isoform 3 (UniProt P48059) 0.076

The targets below were run with Cc1nc(Nc2n[nH]c3c2CN(C(=O)N[C@H](CN(C)C)c2ccccc2)C3(C)C)c2sccc2n1 in the same assay as above.
In short: as §1

log2 fold change, inactive:
MITD1 (UniProt Q8WV92) 0.089
LYRM4 (UniProt Q9HD34) -0.031
LSG1 (UniProt Q9H089) 0.015
MED8 isoform 2 (UniProt Q96G25) -0.033
LARP4B (UniProt Q92615) 0.03
MPDZ (UniProt O75970) 0.245
LGALS3BP (UniProt Q08380) 0.06
MCMBP (UniProt Q9BTE3) -0.008
MIPEP (UniProt Q99797) 0.024
MED17 (UniProt Q9NVC6) 0.036
MLH1 (UniProt P40692) 0.014
LIG4 (UniProt P49917) -0.072
MPZL1 (UniProt O95297) 0.032
MAPK9 (UniProt P45984) 0.025
MAP2K7 isoform 4 (UniProt O14733) -0.101
MFF isoform 2 (UniProt Q9GZY8) -0.039
LYAR (UniProt Q9NX58) -0.021
MECR (UniProt Q9BV79) 0.012
MAPKAPK3 (UniProt Q16644) 0.077
MAP3K4 (UniProt Q9Y6R4) 0.206
MAST4 (UniProt O15021) 0.114
MINDY1 isoform 3 (UniProt Q8N5J2) 0.154
LYSMD3 (UniProt Q7Z3D4) -0.293
LARS2 (UniProt Q15031) 0.048
MCCC1 (UniProt Q96RQ3) 0.002
MIF (UniProt P14174) -0.042
LAMP1 (UniProt P11279) -0.033
MED12 isoform 2 (UniProt Q93074) -0.025
MAP4 (UniProt E7EVA0) 0.021
MED10 (UniProt Q9BTT4) -0.012
KLC2 (UniProt Q9H0B6) 0.013
LRWD1 (UniProt Q9UFC0) -0.05
MBD2 (UniProt Q9UBB5) 0.007
LARS (UniProt Q9P2J5) 0.003
MON2 isoform 5 (UniProt Q7Z3U7) -0.021
MAD2L1BP isoform 3 (UniProt Q15013) 0.108
MLLT11 (UniProt Q13015) 0.03
LIG3 (UniProt P49916) 0.002
LIMS1 isoform 3 (UniProt P48059) 0.035
